Experimental data: PubChem BioAssay (NCATS)
Inconclusive results are not listed. Values without a mark were called inactive. Calls follow the shape of the dose curve; as a rule, active = well fitted inhibition curve with a large enough effect; inconclusive = small, poorly fitted or top-dose-only effect; inactive = flat fitted curve, though single readings scatter.

Biological target: Calcium and integrin-binding protein 1 (Homo sapiens) (UniProt Q99828)
Experiment: Primary qHTS for Identification of Calcium Integrin Binding Protein 1 (CIB1) Competitor (AID 1508620);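 also: GST tagged CIB1 binding a fluorescein labelled alphaIIb integrin peptide tracer; top concentration of the series differs between compounds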
Conditions: CIB1-GST / FITC-alphaIIb peptide fluorescence polarization; series mostly up to 114 µM; activity change, negative = inhibition: at the top concentration
Summary of the method: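 CIB1-GST (1 uM final) and compound incubated 15 min at room temperature before adding FITC-alphaIIb peptide tracer (100 nM final). Competition for binding read by fluorescence polarization (ex 480, em 540) after another 15 min at room temperature.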
% is scaled to controls: 0 for no effect and ±100 for the full control effect.

Calcium and integrin-binding protein 1 (Homo sapiens), sequence (Q99828 whole entry, looked up): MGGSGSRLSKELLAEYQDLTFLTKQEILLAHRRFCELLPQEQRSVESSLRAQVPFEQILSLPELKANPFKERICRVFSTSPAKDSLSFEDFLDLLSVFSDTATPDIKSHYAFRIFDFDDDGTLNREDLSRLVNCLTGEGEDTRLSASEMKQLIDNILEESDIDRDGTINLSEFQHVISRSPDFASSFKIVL

| SMILES | activity change, negative = inhibition |
| --- | --- |
| COc1ccc(CCN(C)CCCOc2nsc(-c3ccccc3)n2)cc1OC | 6.82% |
| CNCCC(c1cccs1)c1ccc(O)c2ccccc12 (centres undefined) | -0.308% |
| c1cc(NCCc2c[nH]c3ccccc23)cc(Nc2ccncc2)c1 | -15.1% |
| CC1(CO)CC(O)[C@]2(C(=O)O)CCC34CC3(C=CC3[C@]5(C)C(CC[C@]34C)C(C)(CO)[C@@H](O)[C@H](O)[C@@H]5O)C2C1 (some centres undefined) | 1.18% [at 57.7 µM] |
| CC(C)C[C@@H]1NC(=O)[C@@H]2C[C@@]34C[C@@H]5[C@@]6(C)CCCC(C)(C)C6CC[C@@]5(C)N(c5ccccc53)[C@H]4N2C1=O (some centres undefined) | -5.97% [at 57.7 µM] |
| Cc1cccc(-c2[nH]ncc2-c2ccnc3ccccc23)n1 | -0.459% |
| C=CCc1ccc(OC(C)Cc2ccc(OC)c(OC)c2)c(OC)c1 (centres undefined) | 4.5% [at 57.7 µM] |
| COc1cc(Br)c(S(=O)(=O)Nc2ccc(Cl)c(O[C@@H]3CCN(C)C3)c2)cc1OC | 3.62% |
| C/C(=C\CCC(C)C1=CCC2(C)OC3=C(CC12)C(=O)C(O)CC3)CO (centres undefined) | 0.141% [at 57.7 µM] |
| C=C1C(=O)OC2C=C(C)CC/C=C(\CO)CC(O)C12 (centres undefined) | -3.47% |
| C=C1C(=O)O[C@H]2C[C@@H](C)[C@@H]3CCC(=O)[C@@]3(C)C[C@H]12 | -1.91% |
| C=C1C(=O)OC2CC3(C)C(O)C(=O)C=C(C)C3CC12 (centres undefined) | -7.88% |
| C=C1C(OC2OC(CO)C(O)C(O)C2O)CC2C(C)(C)C(O)CCC2(C)C1CC/C(C)=C\COC(=O)CC(=O)O (centres undefined) | 3.79% [at 30.2 µM] |
| CC(C)C[C@@H](N)C(=O)N[C@H]1C(=O)N[C@@H](CC(N)=O)C(=O)N[C@H]2C(=O)N[C@H]3C(=O)N[C@H](C(=O)N[C@H](C(=O)O)c4cc(O)cc(O)c4-c4cc3ccc4O)[C@H](O)c3ccc(c(Cl)c3)Oc3cc2cc(c3O[C@@H]2O[C@H](CO)[C@@H](O)[C@H](O)[C@H]2O[C@H]2C[C@](C)(N)[C@H](O)[C@H](C)O2)Oc2ccc(cc2Cl)[C@H]1O | 0.635% [at 57.7 µM] |
